Screening data deposited in PubChem by National Center for Advancing Translational Sciences (NCATS).
In the library only some 2.5% were active in any assay of this set; here they are far more common.
D2 PAM-1 – positive allosteric modulators of human D2 dopamine receptor | actives 0.34% (n = 340,000) | HEK293 T-REx D2, calcium flux, EC20 dopamine potentiation | AID 485347 | potentiation, % at 10 µM | P14416;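 active = potentiation over 3 SD above the plate norm, cut at about 30% in these data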
Target sequence (P14416 whole entry, looked up): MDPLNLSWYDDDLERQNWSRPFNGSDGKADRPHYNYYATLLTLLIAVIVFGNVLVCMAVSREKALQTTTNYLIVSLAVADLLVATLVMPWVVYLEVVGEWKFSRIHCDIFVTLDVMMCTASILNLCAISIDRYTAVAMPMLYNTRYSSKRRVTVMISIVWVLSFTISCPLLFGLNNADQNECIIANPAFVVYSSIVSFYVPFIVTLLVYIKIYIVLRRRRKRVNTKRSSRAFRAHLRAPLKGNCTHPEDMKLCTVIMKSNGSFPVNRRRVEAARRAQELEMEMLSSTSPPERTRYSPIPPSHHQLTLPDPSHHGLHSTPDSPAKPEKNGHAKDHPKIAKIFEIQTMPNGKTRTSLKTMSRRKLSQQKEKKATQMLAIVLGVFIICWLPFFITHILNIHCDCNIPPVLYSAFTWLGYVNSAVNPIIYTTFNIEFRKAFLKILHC
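Calcium flux readout, no-wash dye, 1 read/s. Inducible HEK293 Trex D2 line, overnight 30 C. Compound alone 180 s (agonist flags), then EC20 dopamine, another 180 s to score potentiation.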
D2 PAM-2 – human D2 receptor positive allosteric modulation; P14416; DiscoveRx D2 beta-arrestin cells, luminescence, 90 min; 100% = 57 uM dopamine signal; potentiation, % (test concentration not listed); actives 0.23% (n = 360,000); AID 624464; in the data active = potentiation above about 50%; inconclusive = mostly about 30% to 49%
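PathHunter D2 cells, attached overnight at 37 deg C, received compound in DMSO plus dopamine at EC20 (50 nM final) for 90 min at 37 deg C. Beta-arrestin recruitment was read as luminescence after 1 h with detection reagent at ambient temperature.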
D2 ag-1 – agonists of human D2 dopamine receptor (beta-arrestin); P14416; DiscoveRx PathHunter D2 beta-arrestin, luminescence, 90 min; 100% = 57 uM dopamine signal; activation, % (test concentration not listed); actives 0.084% (n = 360,000); in the data active = activation above about 40%; inconclusive = between about 15% and that limit
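Agonist mode: compounds alone added to overnight-plated D2 PathHunter cells for 90 min at 37 C, with 57 uM final dopamine (EC100) defining full response. Beta-arrestin recruitment detected by chemiluminescent reagent, read after 1 h at ambient temperature.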
D2 ag-2 – agonists of human D2 dopamine receptor; P14416; HEK293 T-REx D2 cells, calcium flux agonist mode; activation, % at 2 µM; actives 0.53% (n = 340,000); AID 485358;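 active = activation over 3 SD above normal in the single-dose calcium agonist read, cut at about 30% in these data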
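Tetracycline-induced HEK293 Trex cells with D2 receptor force-coupled to calcium signaling, plated overnight at 30 C and loaded with no-wash calcium dye. Calcium flux read kinetically for 180 s after compound addition; responses flag agonists.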
Apoferritin bind – binds horse apoferritin like a general anesthetic | P02791 | apoferritin/1-aminoanthracene competitive binding, fluorescence | Potency, µM (series often up to 77.5 µM), hits mostly inhibitors | actives 0.074% (n = 350,000); active = well fitted inhibition curve with a large enough effect; inconclusive = small, poorly fitted or top-dose-only effect; inactive = no such curve, though single readings can be large or run the other way; note: nearly all actives have a fitted effect of over 20% in size
Target sequence (P02791 2-175 limits assumed): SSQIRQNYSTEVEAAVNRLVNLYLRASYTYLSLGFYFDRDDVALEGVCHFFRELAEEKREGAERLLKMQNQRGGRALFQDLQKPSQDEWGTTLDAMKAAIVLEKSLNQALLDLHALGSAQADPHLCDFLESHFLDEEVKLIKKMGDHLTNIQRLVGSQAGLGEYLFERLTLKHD
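Concentration-response curves derived by four-parameter Hill fitting of normalized fluorescence, where compounds displaced 1-AMA from 10 uM horse apoferritin following a brief 10 min room-temperature incubation; propofol titration acted as positive control.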
D2 antagonist – antagonists of human D2 dopamine receptor; P14416; HEK293 TREx D2 cells, calcium flux, dopamine EC80; inhibition, % at 10 µM; actives 2% (n = 340,000); AID 485344; in the data active = inhibition above about 30%; inactive = below that, where a call was filed
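Read-out: kinetic calcium fluorescence (1 cycle/s) in inducible HEK293 T-REx D2 cells after an EC80 dopamine addition that followed 180 s compound preincubation. Loss of the dopamine response indicates antagonism.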
Numbers stand for hits; i = inactive; ? = inconclusive; nt = no result given; ! = not active in a repeat; [ ] = dose if it differs, or a comment.

SMILES	D2 PAM-1	D2 PAM-2	D2 ag-1	D2 ag-2	Apoferritin bind	D2 antagonist
Cc1cc(C)nc(N/N=C/C=C/c2ccccc2)n1	i	i	i	i	i	i
O=C(COc1ccc(S(=O)(=O)N2CCCCC2)cc1)N1CCCC1	i	i	i	i	i	31
CN(C)c1ccc(CN(C(=O)c2ccc(Cl)c([N+](=O)[O-])c2)C2CCS(=O)(=O)C2)cc1 (configuration not stated)	i	i	i	i	i	i
CC1CCCCC1NC(=O)c1ccc(S(=O)(=O)NNC(=O)c2ccncc2)cc1 (configuration not stated)	i	i	i	nt	i	nt
Cn1c(CN2CCCCC2)nc2cc(NC(=O)c3ccc(Cl)cc3)ccc21	i	i	i	33!	i	31
COc1ccc(C(=O)NCCC2=CCCCC2)cc1	i	i	i	i	i	i
OC(c1ccccc1)(c1nc(-c2ccc(F)c(Cl)c2)cs1)C(F)(F)F (configuration not stated)	nt	i	i	nt	nt	nt
Cc1ccc(/C=C/C(=O)Oc2ccc(C#N)cc2)o1	i	nt	nt	i	i	48.4
Nc1nccc(-c2ccc(-n3cccc3)cc2)n1	50	i	i	i	i	i
COc1ccc(F)cc1C(=O)C1CCCN(Cc2cnc(N3CCCC3)s2)C1 (configuration not stated)	i	i	i	i	i	66
COc1ccc(OCC(O)CN2CCN(c3ccc(Cl)cc3)CC2)cc1 (configuration not stated)	i	i	i	i	i	i
O=C(OCC12CC3CC(CC(C3)C1)C2)c1ccc(NCc2cc(O)ccc2O)cc1	nt	55.3	?	nt	nt	nt
CN(C(=S)Nc1cccnc1)c1ccc(O)cc1	nt	64	i	nt	i	nt
Cc1ccc(S(=O)(=O)/C(C#N)=C/c2c(N3CCOCC3)nc3ccccn3c2=O)cc1	i	i	i	i	?	i
COc1ccc(OCC(=O)Nc2ccc3c(c2)nc(CN2CCN(C(C)=O)CC2)n3C)cc1	i	i	i	i	i	i
Cc1cc(=O)oc2c(C)c(OCC(=O)N3CCN(c4ccc(F)cc4)CC3)ccc12	i	i	i	i	i	i
CCOc1ccc(/C=N/NC(=O)c2cc3c(OC)cc(OC)c(OC)c3[nH]2)cc1	i	i	i	i	i	56
CCCCCCCC(=O)N/N=C(\C)c1ccc(N)cc1	i	nt	nt	i	?	i
O=C(COC(=O)c1ccco1)NC1CCCC1	i	i	i	i	i	i
CNC(=O)c1nn(-c2ccc(Cl)cc2)ccc1=O	i	i	i	i	i	33.4
Cc1ccc(OCC(=O)N2CCN(C(=O)c3ccco3)CC2)cc1	i	i	i	i	i	i
COc1ccc(C(=O)NC2CC3CCCC(C2)N3Cc2ccccc2)cc1 (configuration not stated)	i	i	i	i	i	82
CNC(=O)c1nn(-c2ccccc2)ccc1=O	i	i	i	i	i	i
Cn1c(Cn2nnc3ccccc32)nnc1SCC(N)=O	34	i	i	i	i	i
Nc1ccc2c3c(cccc13)C(=O)N(c1ccccc1)C2=O	i	i	i	i	i	i
SMILES	D2 PAM-1	D2 PAM-2	D2 ag-1	D2 ag-2	Apoferritin bind	D2 antagonist
Brc1cccc(C2Nc3cccc4cccc(c34)N2)c1	i	i	i	i	i	i
COc1ccccc1CNC(=O)C1CCN(S(=O)(=O)c2ccc(N3CCCC3=O)cc2)CC1	i	i	i	i	i	37
C=CCN=C1S/C(=C\c2ccc(Cl)cc2)C(=O)N1CC=C	i	i	i	i	i	80
Cc1cc(NC(=O)c2ccccc2Cl)no1	i	i	i	i	i	i
CC(=O)O/N=C/c1c(N2CCOCC2)n(C)c2ccccc12	nt	62.2	i	nt	i	nt
Cc1ccc(NC(=S)NC2CC3CCCC(C2)N3Cc2cccs2)cc1 (configuration not stated)	i	i	i	i	?	72
COc1ccc(OCc2cccc(C(=O)O)c2)cc1	i	i	i	i	i	35
CCOC(=O)c1cc2occc2n1Cc1c(F)cccc1Cl	i	i	i	i	i	31.2
O=C(CCNS(=O)(=O)c1cccc(C(F)(F)F)c1)NC1CC1	45	i	i	i	nt	i
COc1ccc(NC(=S)NNS(=O)(=O)c2ccc3ccccc3c2)c(OC)c1	i	i	i	i	i	43
Cc1sc2ncn(CC(=O)Nc3c(F)cccc3F)c(=O)c2c1S(=O)(=O)N1CCC(C)CC1	i	i	i	i	i	i
CCOC(=O)c1c(C)[nH]c(N=Nc2cccc(C)c2)c1C	i	i	i	i	?	33
CCOC(=O)c1c(-c2ccccc2)oc2ccc(OCC(=O)O)cc12	i	i	i	i	i	33
CCCN1C2CCCC1CC(NC(=S)Nc1cccc(C)c1C)C2 (configuration not stated)	i	i	i	i	i	i
COc1ccc(NC(=O)c2cc(S(=O)(=O)N3CCCC3)oc2C)cc1	31	i	i	i	i	i
O=C1c2cccc(Cl)c2C(=O)N1c1ccccn1	nt	i	i	nt	nt	nt
O=C(O)CC(NC(=O)Cc1ccc(Cl)cc1)c1ccco1 (configuration not stated)	38.9	i	i	i	i	i
CN1OC[C@@H]2CN(Cc3cc(Cl)cc(Cl)c3)[C@H](c3cccc(Oc4ccccc4)c3)C[C@@H]21	nt	nt	i	nt	nt	nt
COc1ccc(NC(C)=O)cc1NC(=O)CSc1nnc(-c2ccccc2)n1N	i	i	i	i	i	i
CC(C)NC(=O)CNc1ccc(C(F)(F)F)cc1[N+](=O)[O-]	i	i	i	i	i	i
Cn1nnnc1Sc1ncnc2scc(-c3ccccc3)c12	i	i	i	i	i	i
NC(=O)C(c1ccccc1)C1CCCCC1 (configuration not stated)	i	i	i	i	i	52
Nn1c(SCC(=O)Nc2ccc3c(c2)OCO3)nnc1C1CCCCC1	i	i	i	i	5µM	31
O=C(c1ccco1)N(Cc1ccccc1)Cc1ccccn1	i	i	i	i	i	57
Cc1cc(C)n2nc(SCc3ncc(-c4ccccc4)o3)nc2n1	i	i	i	i	?	i
CN(C)S(=O)(=O)c1cccc(NC(=O)/C=C/c2ccccc2[N+](=O)[O-])c1	i	i	i	i	i	i
CCc1cccc(NC(=O)C2CCN(S(=O)(=O)c3ccc4c(c3)CC(C)N4C(C)=O)CC2)c1 (configuration not stated)	i	i	i	i	i	70
CC1CCC(C(C)C)C(OC(=O)COC(=O)c2ccc(=O)[nH]c2)C1 (configuration not stated)	i	i	i	i	?	i
